# Laboratory results as given in publication PMC7862700, “An all-to-all approach to the identification of sequence-specific readers for epigenetic DNA modifications on cytosine”.
# What was measured:
# Test in all cases: DAPPL (digital affinity profiling via proximity ligation, sequencing); 10 mM Tris-HCl pH 7.5, 50 mM NaCl, 1 mM DTT, 4% glycerol, room temperature, 30 min; GST-TFs on glutathione beads, 16-mer random dsDNA library, 0.1% formaldehyde crosslink after washing; high values mean tight binding
# FLI1 = target: T1, FLI1 (Homo sapiens, UniProt Q01543 1-452); details: protein: recombinant; tags: N-terminal GST; dsDNA, one strand shown
# T1 sequence: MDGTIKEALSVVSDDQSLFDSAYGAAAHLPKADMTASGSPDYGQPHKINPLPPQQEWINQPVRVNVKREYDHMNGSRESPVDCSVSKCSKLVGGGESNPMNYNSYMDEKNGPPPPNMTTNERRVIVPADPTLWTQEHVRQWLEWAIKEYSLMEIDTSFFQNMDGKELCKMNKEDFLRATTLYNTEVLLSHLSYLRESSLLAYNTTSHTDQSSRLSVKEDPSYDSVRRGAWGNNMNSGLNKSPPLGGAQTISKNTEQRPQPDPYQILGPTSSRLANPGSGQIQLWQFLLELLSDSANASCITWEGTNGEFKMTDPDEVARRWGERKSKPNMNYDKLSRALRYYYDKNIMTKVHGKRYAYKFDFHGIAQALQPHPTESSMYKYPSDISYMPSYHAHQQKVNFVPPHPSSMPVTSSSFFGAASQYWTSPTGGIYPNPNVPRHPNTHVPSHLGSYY
# Procedure, shortened: (§1)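 A tag-only sample was pooled with DNA-barcoded human transcription factors that had been expressed in yeast as GST fusions and captured on glutathione beads. The pools were incubated for 30 min at room temperature with 200 nmole of a random double-stranded 16-mer DNA library in Tris/NaCl/DTT/glycerol buffer, then washed, crosslinked with 0.1% formaldehyde, proximity-ligated (BsaI/T4 ligase, 1 h, 37 °C), PCR-amplified and sequenced on an Illumina NextSeq500. Binding signal is each hexamer's read frequency for a factor divided by its frequency for the tag-only sample.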
# ELK1 = target: T2, ELK1 (Homo sapiens, UniProt P19419 1-428); details: protein: recombinant; tags: N-terminal GST; dsDNA, one strand shown
# T2 sequence: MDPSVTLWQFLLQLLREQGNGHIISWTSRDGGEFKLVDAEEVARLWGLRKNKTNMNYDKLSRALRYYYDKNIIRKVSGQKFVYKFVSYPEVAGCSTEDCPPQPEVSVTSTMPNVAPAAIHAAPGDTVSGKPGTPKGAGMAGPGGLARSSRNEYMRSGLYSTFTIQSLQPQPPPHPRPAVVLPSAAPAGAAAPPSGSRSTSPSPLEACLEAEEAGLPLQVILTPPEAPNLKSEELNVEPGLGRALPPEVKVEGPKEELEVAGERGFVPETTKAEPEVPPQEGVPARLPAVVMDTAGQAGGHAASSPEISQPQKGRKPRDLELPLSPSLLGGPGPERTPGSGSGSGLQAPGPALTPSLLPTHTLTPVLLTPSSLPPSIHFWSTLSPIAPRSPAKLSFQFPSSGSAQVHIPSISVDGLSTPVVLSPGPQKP
# Procedure, shortened: as §1
# GABPA = target: T3, GABPA (Homo sapiens, UniProt Q06546 1-454); details: protein: recombinant; tags: N-terminal GST; dsDNA, one strand shown
# T3 sequence: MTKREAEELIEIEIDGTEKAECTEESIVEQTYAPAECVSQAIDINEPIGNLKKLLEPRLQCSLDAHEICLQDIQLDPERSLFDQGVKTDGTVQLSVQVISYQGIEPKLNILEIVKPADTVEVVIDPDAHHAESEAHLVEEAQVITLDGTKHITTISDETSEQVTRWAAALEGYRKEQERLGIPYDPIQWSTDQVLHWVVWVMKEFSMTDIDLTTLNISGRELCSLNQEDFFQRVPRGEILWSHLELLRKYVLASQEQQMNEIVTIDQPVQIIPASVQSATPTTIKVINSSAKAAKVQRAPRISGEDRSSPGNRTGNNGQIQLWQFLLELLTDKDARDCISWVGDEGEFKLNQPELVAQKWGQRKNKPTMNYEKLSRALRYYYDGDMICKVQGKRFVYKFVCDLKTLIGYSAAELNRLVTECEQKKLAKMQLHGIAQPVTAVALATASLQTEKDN
# Procedure, shortened: as §1
# ERG = target: T4, ERG (Homo sapiens, UniProt P11308 1-479); details: protein: recombinant; tags: N-terminal GST; dsDNA, one strand shown
# T4 sequence: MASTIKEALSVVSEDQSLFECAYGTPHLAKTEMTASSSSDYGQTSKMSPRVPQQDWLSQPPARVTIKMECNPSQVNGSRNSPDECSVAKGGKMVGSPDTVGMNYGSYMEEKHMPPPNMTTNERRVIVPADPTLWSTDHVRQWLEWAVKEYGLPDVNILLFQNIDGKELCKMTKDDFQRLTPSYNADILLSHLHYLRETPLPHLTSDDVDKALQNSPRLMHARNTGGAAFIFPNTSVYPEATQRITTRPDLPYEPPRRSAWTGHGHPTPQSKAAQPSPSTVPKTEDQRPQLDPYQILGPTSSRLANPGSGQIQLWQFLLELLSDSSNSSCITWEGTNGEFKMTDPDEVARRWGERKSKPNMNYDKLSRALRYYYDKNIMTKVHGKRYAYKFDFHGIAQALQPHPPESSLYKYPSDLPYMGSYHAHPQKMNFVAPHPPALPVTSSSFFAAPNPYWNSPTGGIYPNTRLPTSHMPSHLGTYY
# Procedure, shortened: as §1
# ELF1 = ELF1 (Homo sapiens, UniProt P32519 1-619); details: protein: recombinant; tags: N-terminal GST; dsDNA, one strand shown
# ELF1, sequence (P32519 whole entry): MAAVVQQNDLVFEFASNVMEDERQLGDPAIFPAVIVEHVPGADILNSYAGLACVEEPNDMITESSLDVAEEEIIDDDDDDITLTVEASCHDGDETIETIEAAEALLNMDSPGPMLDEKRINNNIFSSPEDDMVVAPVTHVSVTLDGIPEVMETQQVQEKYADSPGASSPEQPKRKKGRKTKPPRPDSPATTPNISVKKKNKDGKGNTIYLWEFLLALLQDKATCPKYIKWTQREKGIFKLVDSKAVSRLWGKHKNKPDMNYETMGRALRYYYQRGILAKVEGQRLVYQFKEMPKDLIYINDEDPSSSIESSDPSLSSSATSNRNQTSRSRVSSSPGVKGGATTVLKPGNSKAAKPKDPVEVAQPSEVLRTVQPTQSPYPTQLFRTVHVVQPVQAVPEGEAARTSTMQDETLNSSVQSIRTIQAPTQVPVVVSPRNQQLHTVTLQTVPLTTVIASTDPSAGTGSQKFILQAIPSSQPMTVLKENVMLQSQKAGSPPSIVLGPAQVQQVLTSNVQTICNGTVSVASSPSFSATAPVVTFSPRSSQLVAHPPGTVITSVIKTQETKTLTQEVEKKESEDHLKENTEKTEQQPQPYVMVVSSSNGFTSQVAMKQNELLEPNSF
# Procedure, shortened: as §1
# EHF = target: T5, EHF (Homo sapiens, UniProt Q9NZC4 1-300); details: protein: recombinant; tags: N-terminal GST; dsDNA, one strand shown
# T5 sequence: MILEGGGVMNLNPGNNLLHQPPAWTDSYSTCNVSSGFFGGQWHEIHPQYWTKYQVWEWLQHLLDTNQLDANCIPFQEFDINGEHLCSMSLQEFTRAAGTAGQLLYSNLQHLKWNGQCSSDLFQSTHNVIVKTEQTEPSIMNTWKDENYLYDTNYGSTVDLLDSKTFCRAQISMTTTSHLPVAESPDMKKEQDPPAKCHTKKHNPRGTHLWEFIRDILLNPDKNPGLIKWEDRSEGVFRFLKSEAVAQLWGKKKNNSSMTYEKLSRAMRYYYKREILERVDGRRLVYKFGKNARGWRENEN
# Procedure, shortened: as §1
# SPIB = SPIB (Homo sapiens, UniProt Q01892 1-262); details: protein: recombinant; tags: N-terminal GST; dsDNA, one strand shown
# SPIB, sequence (Q01892 whole entry): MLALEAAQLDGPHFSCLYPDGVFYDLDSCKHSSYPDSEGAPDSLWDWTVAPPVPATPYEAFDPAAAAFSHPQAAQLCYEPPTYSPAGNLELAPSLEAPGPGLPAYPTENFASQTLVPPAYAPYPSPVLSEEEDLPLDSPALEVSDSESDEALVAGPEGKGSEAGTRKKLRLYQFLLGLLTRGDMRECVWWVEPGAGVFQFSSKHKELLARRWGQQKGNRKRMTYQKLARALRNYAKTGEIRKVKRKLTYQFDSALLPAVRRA
# Procedure, shortened: as §1
# ELK3 = target: T6, ELK3 (Homo sapiens, UniProt P41970 1-407); details: protein: recombinant; tags: N-terminal GST; dsDNA, one strand shown
# T6 sequence: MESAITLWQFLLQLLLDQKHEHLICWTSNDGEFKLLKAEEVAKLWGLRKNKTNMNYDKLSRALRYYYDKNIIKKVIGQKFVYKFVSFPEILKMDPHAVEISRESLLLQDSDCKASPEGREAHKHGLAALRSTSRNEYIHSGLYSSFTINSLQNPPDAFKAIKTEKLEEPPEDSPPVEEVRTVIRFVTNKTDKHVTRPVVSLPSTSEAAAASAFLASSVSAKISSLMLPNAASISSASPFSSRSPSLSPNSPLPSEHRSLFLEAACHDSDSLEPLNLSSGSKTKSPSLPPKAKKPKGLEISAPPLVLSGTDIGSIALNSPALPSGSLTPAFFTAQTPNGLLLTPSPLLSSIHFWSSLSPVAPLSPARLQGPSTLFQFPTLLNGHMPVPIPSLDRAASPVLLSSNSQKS
# Procedure, shortened: as §1
# FEV = target: T7, FEV (Homo sapiens, UniProt Q99581 1-238); details: protein: recombinant; tags: N-terminal GST; dsDNA, one strand shown
# T7 sequence: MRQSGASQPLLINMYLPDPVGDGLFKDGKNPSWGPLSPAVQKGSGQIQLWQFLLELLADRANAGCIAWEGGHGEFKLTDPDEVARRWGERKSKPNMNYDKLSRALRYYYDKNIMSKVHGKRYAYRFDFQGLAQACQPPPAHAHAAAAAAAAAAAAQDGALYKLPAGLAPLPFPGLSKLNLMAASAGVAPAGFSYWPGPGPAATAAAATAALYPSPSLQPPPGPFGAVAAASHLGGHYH
# Procedure, shortened: as §1
# ETV5 = ETV5 (Homo sapiens, UniProt P41161 1-510); details: protein: recombinant; tags: N-terminal GST; dsDNA, one strand shown
# ETV5, sequence (P41161 whole entry): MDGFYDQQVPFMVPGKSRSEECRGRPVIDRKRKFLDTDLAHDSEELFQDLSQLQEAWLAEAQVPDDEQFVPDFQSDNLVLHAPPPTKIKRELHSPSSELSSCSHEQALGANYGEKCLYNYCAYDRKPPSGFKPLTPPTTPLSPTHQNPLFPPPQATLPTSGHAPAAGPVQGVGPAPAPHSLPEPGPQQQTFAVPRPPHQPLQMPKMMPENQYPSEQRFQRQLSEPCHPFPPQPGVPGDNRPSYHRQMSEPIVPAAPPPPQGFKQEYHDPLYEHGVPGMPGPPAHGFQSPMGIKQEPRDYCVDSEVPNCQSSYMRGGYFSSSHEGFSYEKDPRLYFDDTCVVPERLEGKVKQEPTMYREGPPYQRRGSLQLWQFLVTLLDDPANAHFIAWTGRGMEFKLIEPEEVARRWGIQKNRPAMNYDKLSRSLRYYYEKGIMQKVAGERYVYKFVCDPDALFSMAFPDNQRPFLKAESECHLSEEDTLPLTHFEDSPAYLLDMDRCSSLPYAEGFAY
# Procedure, shortened: as §1
# HSF1 = HSF1 (Homo sapiens, UniProt Q00613 1-529); details: protein: recombinant; tags: N-terminal GST; chain copies: 3; dsDNA, one strand shown
# HSF1, sequence (Q00613 whole entry): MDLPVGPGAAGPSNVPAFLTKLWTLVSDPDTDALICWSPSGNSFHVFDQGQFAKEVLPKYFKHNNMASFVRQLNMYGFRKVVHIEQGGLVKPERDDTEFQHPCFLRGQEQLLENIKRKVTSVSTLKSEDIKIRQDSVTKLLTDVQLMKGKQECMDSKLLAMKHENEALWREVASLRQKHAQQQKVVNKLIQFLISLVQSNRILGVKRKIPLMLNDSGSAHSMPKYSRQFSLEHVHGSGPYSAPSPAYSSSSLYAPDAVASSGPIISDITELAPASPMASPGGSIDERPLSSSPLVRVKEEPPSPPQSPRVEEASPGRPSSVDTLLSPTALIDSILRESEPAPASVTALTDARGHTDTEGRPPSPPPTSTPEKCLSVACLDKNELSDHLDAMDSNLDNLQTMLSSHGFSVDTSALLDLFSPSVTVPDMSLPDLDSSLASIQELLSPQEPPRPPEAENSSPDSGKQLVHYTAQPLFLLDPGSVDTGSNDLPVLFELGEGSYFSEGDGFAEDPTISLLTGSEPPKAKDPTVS
# Procedure, shortened: as §1
# SPIC = target: T8, SPIC (Homo sapiens, UniProt Q8N5J4 1-248); details: protein: recombinant; tags: N-terminal GST; dsDNA, one strand shown
# T8 sequence: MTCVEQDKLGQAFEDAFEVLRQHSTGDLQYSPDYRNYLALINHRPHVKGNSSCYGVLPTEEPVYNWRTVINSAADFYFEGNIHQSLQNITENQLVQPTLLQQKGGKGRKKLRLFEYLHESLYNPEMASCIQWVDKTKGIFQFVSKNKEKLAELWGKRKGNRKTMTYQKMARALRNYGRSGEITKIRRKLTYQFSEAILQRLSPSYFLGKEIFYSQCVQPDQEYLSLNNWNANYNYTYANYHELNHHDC
# Procedure, shortened: as §1
# ELF4 = ELF4 (Homo sapiens, UniProt Q99607 1-663); details: protein: recombinant; tags: N-terminal GST; dsDNA, one strand shown
# ELF4, sequence (Q99607 whole entry): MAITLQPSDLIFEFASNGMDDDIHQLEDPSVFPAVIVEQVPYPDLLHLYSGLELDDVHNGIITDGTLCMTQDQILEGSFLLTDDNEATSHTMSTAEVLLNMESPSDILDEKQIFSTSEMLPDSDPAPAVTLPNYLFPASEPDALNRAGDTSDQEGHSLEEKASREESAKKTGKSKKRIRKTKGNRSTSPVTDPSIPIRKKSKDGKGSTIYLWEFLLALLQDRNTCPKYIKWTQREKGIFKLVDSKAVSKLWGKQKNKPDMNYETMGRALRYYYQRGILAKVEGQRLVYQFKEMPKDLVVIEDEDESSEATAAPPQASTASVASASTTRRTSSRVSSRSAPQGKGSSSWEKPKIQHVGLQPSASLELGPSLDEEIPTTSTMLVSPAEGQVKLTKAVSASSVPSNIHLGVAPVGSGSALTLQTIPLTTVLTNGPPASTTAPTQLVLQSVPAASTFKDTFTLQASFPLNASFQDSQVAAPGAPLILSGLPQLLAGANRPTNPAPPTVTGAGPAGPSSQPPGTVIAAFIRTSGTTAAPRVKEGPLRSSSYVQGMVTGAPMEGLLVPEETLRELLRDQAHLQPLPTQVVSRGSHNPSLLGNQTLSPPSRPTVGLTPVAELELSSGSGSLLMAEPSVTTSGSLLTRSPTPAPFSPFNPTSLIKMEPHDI
# Procedure, shortened: as §1
# ELK4 = target: T9, ELK4 (Homo sapiens, UniProt P28324-2 1-405); details: protein: recombinant; tags: N-terminal GST; dsDNA, one strand shown
# T9 sequence: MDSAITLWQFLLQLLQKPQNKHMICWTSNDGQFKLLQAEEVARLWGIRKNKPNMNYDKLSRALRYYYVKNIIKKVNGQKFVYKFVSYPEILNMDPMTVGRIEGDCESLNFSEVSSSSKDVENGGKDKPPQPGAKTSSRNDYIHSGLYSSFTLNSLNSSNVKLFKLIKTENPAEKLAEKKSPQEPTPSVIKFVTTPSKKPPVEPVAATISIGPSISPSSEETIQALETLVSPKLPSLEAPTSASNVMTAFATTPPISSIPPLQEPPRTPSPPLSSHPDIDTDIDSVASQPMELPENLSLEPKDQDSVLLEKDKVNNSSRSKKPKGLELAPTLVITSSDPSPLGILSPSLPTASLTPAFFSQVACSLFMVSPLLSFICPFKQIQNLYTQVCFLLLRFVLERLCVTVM
# Procedure, shortened: as §1
# ETV2 = target: T10, ETV2 (Homo sapiens, UniProt O00321 1-342); details: protein: recombinant; tags: N-terminal GST; dsDNA, one strand shown
# T10 sequence: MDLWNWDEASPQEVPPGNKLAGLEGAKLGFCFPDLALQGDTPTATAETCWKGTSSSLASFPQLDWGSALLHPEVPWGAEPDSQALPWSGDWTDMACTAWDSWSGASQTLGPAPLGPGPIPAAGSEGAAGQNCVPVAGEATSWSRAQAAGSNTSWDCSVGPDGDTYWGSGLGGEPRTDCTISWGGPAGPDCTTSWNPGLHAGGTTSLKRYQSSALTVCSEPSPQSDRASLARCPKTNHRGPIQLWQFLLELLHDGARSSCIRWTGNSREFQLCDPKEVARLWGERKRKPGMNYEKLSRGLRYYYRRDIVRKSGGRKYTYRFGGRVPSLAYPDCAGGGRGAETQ
# Procedure, shortened: as §1
# ELF3 = target: T11, ELF3 (Homo sapiens, UniProt P78545 1-371); details: protein: recombinant; tags: N-terminal GST; dsDNA, one strand shown
# T11 sequence: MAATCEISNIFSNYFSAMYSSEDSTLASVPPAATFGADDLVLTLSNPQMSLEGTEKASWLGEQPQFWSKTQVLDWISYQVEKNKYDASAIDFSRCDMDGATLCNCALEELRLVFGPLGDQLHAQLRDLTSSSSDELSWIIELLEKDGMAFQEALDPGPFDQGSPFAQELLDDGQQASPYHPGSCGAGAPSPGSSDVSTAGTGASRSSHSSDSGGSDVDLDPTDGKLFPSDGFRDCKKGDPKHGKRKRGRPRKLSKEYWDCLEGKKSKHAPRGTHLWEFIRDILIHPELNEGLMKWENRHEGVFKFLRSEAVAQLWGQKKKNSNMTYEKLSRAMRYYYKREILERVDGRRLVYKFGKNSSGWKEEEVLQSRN
# Procedure, shortened: as §1
# CRX = CRX (Homo sapiens, UniProt O43186 1-299); details: protein: recombinant; tags: N-terminal GST; dsDNA, one strand shown
# CRX, sequence (O43186 whole entry): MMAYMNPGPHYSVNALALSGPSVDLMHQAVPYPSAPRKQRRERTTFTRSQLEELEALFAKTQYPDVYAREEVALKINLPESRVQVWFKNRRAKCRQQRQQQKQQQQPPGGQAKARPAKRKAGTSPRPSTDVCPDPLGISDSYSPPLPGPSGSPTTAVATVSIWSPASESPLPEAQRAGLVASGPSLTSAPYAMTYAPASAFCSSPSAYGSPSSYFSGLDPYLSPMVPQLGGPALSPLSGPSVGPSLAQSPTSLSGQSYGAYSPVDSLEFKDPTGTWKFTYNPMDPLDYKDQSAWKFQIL
# Procedure, shortened: as §1
# ETV1 = ETV1 (Homo sapiens, UniProt P50549 1-477); details: protein: recombinant; tags: N-terminal GST; dsDNA, one strand shown
# ETV1, sequence (P50549 whole entry): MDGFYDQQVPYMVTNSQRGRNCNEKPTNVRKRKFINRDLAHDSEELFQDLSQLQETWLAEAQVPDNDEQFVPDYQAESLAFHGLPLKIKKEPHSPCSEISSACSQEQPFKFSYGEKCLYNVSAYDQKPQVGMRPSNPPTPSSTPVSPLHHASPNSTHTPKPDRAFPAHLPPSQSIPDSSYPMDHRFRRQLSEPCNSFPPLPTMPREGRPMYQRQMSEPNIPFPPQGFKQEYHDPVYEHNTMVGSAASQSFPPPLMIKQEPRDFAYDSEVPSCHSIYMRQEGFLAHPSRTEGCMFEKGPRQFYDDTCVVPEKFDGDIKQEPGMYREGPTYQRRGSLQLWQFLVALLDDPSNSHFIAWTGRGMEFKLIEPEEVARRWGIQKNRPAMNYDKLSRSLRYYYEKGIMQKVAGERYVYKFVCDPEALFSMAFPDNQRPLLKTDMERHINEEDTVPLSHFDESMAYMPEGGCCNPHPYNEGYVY
# Procedure, shortened: as §1
sequence,measurement,setting,value
TCGAAT,binding signal,FLI1,"1 fold enrichment (6-mer frequency, TF over GST control)"
same,binding signal,ELK1,"1.09 fold enrichment (6-mer frequency, TF over GST control)"
same,binding signal,GABPA,"1.12 fold enrichment (6-mer frequency, TF over GST control)"
same,binding signal,ERG,"1.08 fold enrichment (6-mer frequency, TF over GST control)"
same,binding signal,ELF1,"1.11 fold enrichment (6-mer frequency, TF over GST control)"
same,binding signal,EHF,"1.02 fold enrichment (6-mer frequency, TF over GST control)"
same,binding signal,SPIB,"1.07 fold enrichment (6-mer frequency, TF over GST control)"
same,binding signal,ELK3,"1.15 fold enrichment (6-mer frequency, TF over GST control)"
same,binding signal,FEV,"1.03 fold enrichment (6-mer frequency, TF over GST control)"
same,binding signal,ETV5,"1.15 fold enrichment (6-mer frequency, TF over GST control)"
same,binding signal,HSF1,"2.2 fold enrichment (6-mer frequency, TF over GST control)"
same,binding signal,SPIC,"1.03 fold enrichment (6-mer frequency, TF over GST control)"
same,binding signal,ELF4,"1.1 fold enrichment (6-mer frequency, TF over GST control)"
same,binding signal,ELK4,"1.33 fold enrichment (6-mer frequency, TF over GST control)"
same,binding signal,ETV2,"1.03 fold enrichment (6-mer frequency, TF over GST control)"
same,binding signal,ELF3,"1.11 fold enrichment (6-mer frequency, TF over GST control)"
same,binding signal,CRX,"1.38 fold enrichment (6-mer frequency, TF over GST control)"
same,binding signal,ETV1,"1 fold enrichment (6-mer frequency, TF over GST control)"
